Screening data: PubChem BioAssay, Milwaukee Institute for Drug Discovery
Only some compounds are listed: those with a hit (about 6.9% of all), similar ones and a draw of the others.
Cy5 interf NS3h: enhances or quenches Cy5 fluorescence in NS3h assay; fluorescence interference ratio at 100 µM; 16,000 compounds, 6% hits; Cy5-dT15 DNA with NS3h, fluorescence interference; actives lie on both sides; signal over control mean, under 1 quenches;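 active = compound fluorescence over control fluorescence at most 0.8, a quencher, or at least a set upper limit, an enhancer; inactive = ratio between 0.8 and the set upper limit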
NS3h inh CB: blocks HCV NS3 helicase binding to DNA; NS3h Cy5-dT15 DNA binding, fluorescence polarization; inhibition, % at 100 µM; 16,000 compounds, 1.6% hits; AID 687043;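 active = inhibition above the average over every tested compound plus 3 SD, cut at about 40% in these data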
The depositor's hits bear a star.

SMILES	Cy5 interf NS3h	NS3h inh CB
COc1ccc(CCNC(=O)c2ccc(N(Cc3ccc(Cl)cc3)S(C)(=O)=O)cc2)cc1OC	0.753*	7.7
O=C1C(=O)N(c2nccs2)C(c2cccc(Cl)c2)C1=C(O)c1ccc(Cl)cc1 (configuration not stated)	0.849	10.2
CCOc1ccccc1NC(=O)c1cc2cc([N+](=O)[O-])ccc2oc1=O	0.966	6.7
CCOc1ccc2nc(SCC(=O)Nc3cccc(C)c3)sc2c1	0.614*	3.1
Cc1ccc(C(=O)Oc2cccc(C3C4=C(CC(C)(C)CC4=O)NC4=C3C(=O)c3ccccc34)c2)cc1 (configuration not stated)	0.966	8.7
CCCCOC(=O)c1ccc(NC(=O)C2CC(C)=C(C)CC2C(=O)O)cc1 (configuration not stated)	0.998	3.2
O=c1oc(-c2cccnc2)nc2ccccc12	0.998	3.1
COc1ccc(OC)c(CN2CCN(Cc3ccc(OC)c(Br)c3)CC2)c1	0.935	-6.9
COc1ccc(/C=C2\C(=O)NC(=S)N(c3ccc(C)cc3)C2=O)c(OC)c1	1.04	26.9
CCOC(=O)Nc1sc(C)c(CC)c1C(=O)OC	0.869	4.3
Cc1c(C(=O)O/N=C(/N)Cc2ccc(Cl)cc2Cl)cccc1[N+](=O)[O-]	0.977	8.8
NC1=NC(=O)/C(=C/c2ccccc2OCc2ccc([N+](=O)[O-])cc2)S1	0.971	-7.3
COCCCNC(=O)C(=O)NCCc1ccc(OC)cc1	0.74*	13.3
O=C1c2ccc(-c3nc4ccccc4o3)cc2C(=O)N1c1cccc(-c2nc3ccccc3o2)c1	0.987	2.3
COc1cc(/C=C2/SC(=S)NC2=O)ccc1OC(=O)c1cccc(Br)c1	0.757*	16.1
O=C(COc1ccc(Cl)cc1)Nc1ccc(I)cc1Cl	1.23*	-1.3
O=C(NCCCNc1ccc([N+](=O)[O-])cc1Cl)c1ccc(F)cc1	0.95	17.3
COc1ccccc1/C=c1/sc2nc(-c3ccc(Cl)cc3Cl)nn2c1=O	0.902	7.9
CC1CC(O)N(c2ccccc2)C(=S)N1 (configuration not stated)	0.774*	16.8
CN1CCN(C(=O)/C(=C/c2ccc([N+](=O)[O-])cc2)NC(=O)c2ccccc2Cl)CC1	1.1	0.4
O=C1NC(=O)N(c2ccccc2)C(=O)/C1=C\c1ccccc1OCc1ccccc1F	1.03	21.8
O=C(c1cc2n(n1)C(C(F)(F)F)CC(c1ccc(F)cc1)N2)N1CCCC1 (configuration not stated)	0.747*	7.7
O=c1oc(-c2ccccc2)nc2sc3c(c12)CCCC3	0.685*	15.2
CCc1ccc(C(=O)/C=C/c2cn(-c3ccccc3)nc2-c2cccnc2)cc1	1.09	4.6
O=C(COc1ccccc1)Nc1ccc([N+](=O)[O-])cc1	1.09	4.7
SMILES	Cy5 interf NS3h	NS3h inh CB
CCOc1ccc(NC(=O)CSc2nnc(-c3ccc(OC)cc3)o2)cc1	0.736*	19.5
CCc1ccccc1NC(=O)CC1S/C(=N/N=C(C)\C=C\c2ccc(OC)cc2)NC1=O (configuration not stated)	1.21*	-28.6
Cc1ccc(NC(=O)CN(c2cccc(Br)c2)S(=O)(=O)c2ccccc2)cc1C	0.938	13.4
COc1ccc(C(=O)Nc2ccc(C(=O)O)cc2)cc1	1.22*	-3.1
COc1cccc(OC)c1C(=O)Nc1cccc(C(=O)c2ccccc2)c1	0.946	28.5
CC(C)(C)C(=O)/C=C(N)\C=C\c1ccccc1	0.636*	11.5
C/C(=N\NC(=O)c1ccccc1)C1CC1	1.11	3.6
O=C(Cc1ccc(F)cc1)NCC1CCCO1 (configuration not stated)	0.75*	4.0
O=C(NC(=S)Nc1ccc(-c2nc3ccccc3o2)cc1)c1ccco1	0.952	1.3
CSc1ccc(S(=O)(=O)N(CC(=O)NC2CCCCC2)c2ccc(C)cc2)cc1	0.998	-5.0
CC(C)c1ccc(NC(=O)CC2SC(N)=NC2=O)cc1 (configuration not stated)	1.12	13.6
Cc1ccc(/C=C2/C=C(c3ccccc3)OC2=O)cc1	0.951	5.1
CCCc1noc(-c2ccc(C(C)(C)C)cc2)n1	0.714*	6.8
Cc1ccc(C(=O)Nc2ccc(S(=O)(=O)N3CCCC3)cc2)cc1	1.11	10.0
CCCCCCN1C(=O)C(=O)C(=C(O)c2ccccc2)C1c1cccc(OC)c1 (configuration not stated)	0.979	-0.7
O=C1NN(c2ccc(Br)cc2)C(=O)/C1=C\c1ccc(-c2cccc(C(=O)O)c2)o1	0.933	23.4
Cc1ccc(C(=O)Nc2ccc3oc(-c4ccc(F)cc4Cl)nc3c2)cc1[N+](=O)[O-]	0.741*	6.2
Cc1ccc(/C=C(\NC(=O)c2ccc(C)cc2)C(=O)NC(C)C)cc1	0.919	12.0
O=C(Nc1cccc(I)c1)c1ccccc1C(F)(F)F	0.986	17.9
Cc1ccc(S(=O)(=O)N2CCN(S(=O)(=O)c3ccc(C)cc3)C2c2ccc(N(C)C)cc2)cc1	0.944	13.5
CC(O)c1ccc(NC(=O)c2cnn3c2NC(c2cccs2)CC3C(F)(F)F)cc1 (configuration not stated)	1.02	4.8
CC(=O)Nc1cccc(-c2nc3ccccc3s2)c1	1.1	4.5
Cc1ccc(C(=O)Nc2nc(-c3ccccc3)cs2)cc1[N+](=O)[O-]	0.997	10.2
COC(=O)c1ccccc1NC(=O)CN(c1ccc(C)cc1)S(C)(=O)=O	0.994	10.8
CCOc1ccc2nc(SCC(=O)Nc3ccc(OC)cc3OC)sc2c1	0.939	6.8
SMILES	Cy5 interf NS3h	NS3h inh CB
CCc1ccc(S(=O)(=O)Nc2cc3c(C(=O)O)c(C)oc3c3ccccc23)cc1	0.72*	-17.9
O=C1CSC(=Nc2ccc(Br)cc2)N1	0.983	10.9
O=[N+]([O-])c1cccc(N=Cc2ccc[nH]2)c1	0.68*	9.6
COc1ccc(Br)cc1CN1CCN(S(C)(=O)=O)CC1	0.675*	7.7
CCOC(=O)C1=C(O)/C(=C/c2ccc(O)cc2)SC1=Nc1cccc(Cl)c1	1.14	62.6*
COc1cc([N+](=O)[O-])ccc1N=S(C)C	0.929	-7.2
O=C(NCC1CCCO1)C(=O)Nc1ccc(F)cc1 (configuration not stated)	1.03	1.8
Cc1ccc(S(=O)(=O)N(CC(C)C)CC(C)C)cc1	0.943	5.0
O=C1C(=O)N(CC2CCCO2)C(c2ccc([N+](=O)[O-])cc2)C1=C(O)c1ccccc1 (configuration not stated)	1.05	4.5
CCOc1c(Br)cc(/C=C2\C(=O)NC(=O)N(c3cccc(C)c3)C2=O)cc1OC	0.885	6.0
COc1ccccc1-n1sc2c(c1=S)-c1cc(C)c(C)cc1NC2(C)C	1.03	13.5
O=C(Nc1cccc(Cl)c1)Nc1nnc(-c2ccc(Cl)cc2Cl)s1	0.747*	16.8
COc1cc(-c2c(C#N)c(N)n3c(nc4ccccc43)c2C#N)ccc1OCC#N	0.896	-23.6
Cc1cccc(CC2CC(=O)N(c3ccc(/C=C/C(=O)O)cc3)C2=O)c1 (configuration not stated)	1.05	-5.4
